This is part of a sample that, as a whole, favours compounds with a hit. Of some 79,000 tested, about 15% had one in any assay. Unmarked numbers belong to inactive results. Calls of active or inactive are those of the source. Rule as the data show it: active = growth inhibition above about 70%; inactive = the rest.

Consider seven compounds from PubChem BioAssay (NCI).

The nature of assay [1]: NCI Yeast Anticancer Drug Screen. Data for the rad50 strain (AID 155).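 Also: 0% = growth of vehicle-only cultures of the same strain.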 Conditions: S. cerevisiae rad50 strain growth inhibition, hits give high values. Summed up: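 Compounds were tested on a yeast strain with an engineered DNA damage repair alteration; the reported value is growth inhibition normalised to vehicle treatment.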
A short description of assay [2]: NCI Yeast Anticancer Drug Screen. Data for the mec2-1 strain (AID 157). Conditions: S. cerevisiae mec2-1 strain, hits give high values. The essentials:
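Readout is yeast growth inhibition, normalised to vehicle-treated controls, in the mec2-1 strain exposed to compound.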

Assay [3] in a line: NCI Yeast Anticancer Drug Screen. Data for the sgs1 mgt1 strain (AID 161).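 Also: 0% = growth of cultures given vehicle only.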 Conditions: S. cerevisiae sgs1 mgt1 strain, hits give high values. The essentials:
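Growth of a repair-deficient yeast mutant was monitored after compound treatment and expressed as inhibition relative to vehicle-treated cultures.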

Assay [4] in a line: NCI Yeast Anticancer Drug Screen. Data for the cln2 rad14 strain (AID 165).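 Also: 0% = growth equal to vehicle treated cultures.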 Conditions: S. cerevisiae cln2 rad14 strain, hits give high values. The essentials:
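Relative to vehicle controls, growth inhibition of compound-treated cln2 rad14 yeast was recorded.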

Assay [5] is described as follows: NCI Yeast Anticancer Drug Screen. Data for the bub3 strain (AID 167). Conditions: S. cerevisiae bub3 mutant strain, hits give high values. Summed up: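 Growth of a checkpoint-deficient yeast mutant is measured after compound exposure. Values represent inhibition relative to vehicle.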
A short description of assay [6]: NCI Yeast Anticancer Drug Screen. Data for the mlh1 rad18 strain (AID 175). Conditions: S. cerevisiae mlh1 rad18 strain growth inhibition, hits give high values. Summed up:
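Test agents were incubated with a yeast strain of defined genotype (DNA damage repair defect). Inhibition of growth was derived by comparison with vehicle-exposed cultures.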

Setting [7] is: at 5.0 µM (retest, dose inferred, filed as 0.5).
Setting [8] is: at 50.0 µM (retest, dose inferred, filed as 5.0).

Regarding `Cn1c2ccccc2c2nnc(N/N=C/c3ccccn3)nc21`, the growth inhibition in assay [1] (setting [7]) is 26%; in assay [1] (setting [8]), 98% (active); in assay [1] (at 50.0 µM) it was 94.4% (active); in assay [2] (setting [7]), 21%; in assay [2] (setting [8]) it was 97% (active); in assay [2] (at 50.0 µM), 96.5% (active). Moreover, the growth inhibition in assay [3] (setting [7]) is 23%; in assay [3] (setting [8]), 98% (active); in assay [3] (at 50.0 µM), 96.9% (active); in assay [4] (setting [7]), 8%; in assay [4] (setting [8]) it was 97% (active); in assay [4] (at 50.0 µM) it was 96.2% (active). Moreover, the growth inhibition in assay [5] (setting [7]) is 13%; in assay [5] (setting [8]) it was 99% (active); in assay [5] (at 50.0 µM), 96.2% (active); in assay [6] (setting [7]), 22%; in assay [6] (setting [8]), 98% (active); in assay [6] (at 50.0 µM) it was 96.4% (active).
In the case of `O=C=Nc1ccccc1-c1ccc([N+](=O)[O-])cc1Cl`, the growth inhibition is -1% in assay [1] (setting [7]); 20% in assay [1] (setting [8]); 73.2% (active) in assay [1] (at 50.0 µM); 32% in assay [2] (setting [7]); 62% in assay [2] (setting [8]); 37.6% in assay [2] (at 50.0 µM). The growth inhibition in assay [3] (setting [7]) is 8%; in assay [3] (setting [8]) it was 44%; in assay [3] (at 50.0 µM), 21.9%; in assay [4] (setting [7]), -5%; in assay [4] (setting [8]) it was -2%; in assay [4] (at 50.0 µM) it was 68.8%. In addition, the growth inhibition in assay [5] (setting [7]) was 36%; in assay [5] (setting [8]), 42%; in assay [5] (at 50.0 µM), 83.7% (active); in assay [6] (setting [7]), 40%; in assay [6] (setting [8]), 62%; in assay [6] (at 50.0 µM), 84.2% (active).
Regarding `Cc1[nH]c2ccccc2c1C(c1ccccc1)c1c(C)[nH]c2ccccc12`, the growth inhibition is 2% in assay [1] (setting [7]); 92% (active) in assay [1] (setting [8]); 71.6% (active) in assay [1] (at 50.0 µM); 1% in assay [2] (setting [7]); 98% (active) in assay [2] (setting [8]); 83% (active) in assay [2] (at 50.0 µM). Moreover, the growth inhibition in assay [3] (setting [7]) is 10%; in assay [3] (setting [8]), 97% (active); in assay [3] (at 50.0 µM), 87.2% (active); in assay [4] (setting [7]), 0%; in assay [4] (setting [8]), 97% (active); in assay [4] (at 50.0 µM), 81% (active). The growth inhibition was -1% in assay [5] (setting [7]); 97% (active) in assay [5] (setting [8]); 83.5% (active) in assay [5] (at 50.0 µM); 20% in assay [6] (setting [7]); 97% (active) in assay [6] (setting [8]); 94.7% (active) in assay [6] (at 50.0 µM).
In the case of `COc1ccc2nc3cc(Cl)ccc3c(Nc3ccc(O)c(CNCCO)c3)c2c1`, the growth inhibition in assay [1] (setting [7]) was -27%; in assay [1] (setting [8]), 63%; in assay [1] (at 50.0 µM), 88.9% (active); in assay [2] (setting [7]), -1%; in assay [2] (setting [8]), -6%; in assay [2] (at 50.0 µM) it was 31.9%. For the same compound, the growth inhibition in assay [3] (setting [7]) was -5%; in assay [3] (setting [8]) it was 44%; in assay [3] (at 50.0 µM) it was 81% (active); in assay [4] (setting [7]), -2%; in assay [4] (setting [8]), -11%; in assay [4] (at 50.0 µM) it was 17.2%. Moreover, the growth inhibition in assay [5] (setting [7]) was 0%; in assay [5] (setting [8]) it was -4%; in assay [5] (at 50.0 µM) it was -7.15%; in assay [6] (setting [7]), -9%; in assay [6] (setting [8]), 12%; in assay [6] (at 50.0 µM), 29.6%.
Take `C=CC(=O)NC(=O)Nc1ccc(Cl)cc1`: the growth inhibition is 18% in assay [1] (setting [7]); 97% (active) in assay [1] (setting [8]); 98% (active) in assay [1] (at 50.0 µM); 32% in assay [2] (setting [7]); 98% (active) in assay [2] (setting [8]); 98.2% (active) in assay [2] (at 50.0 µM). Further, the growth inhibition in assay [3] (setting [7]) is 27%; in assay [3] (setting [8]), 99% (active); in assay [3] (at 50.0 µM) it was 98.9% (active); in assay [4] (setting [7]) it was 10%; in assay [4] (setting [8]), 98% (active); in assay [4] (at 50.0 µM), 97.5% (active). The growth inhibition is 23% in assay [5] (setting [7]); 97% (active) in assay [5] (setting [8]); 98.3% (active) in assay [5] (at 50.0 µM); 25% in assay [6] (setting [7]); 99% (active) in assay [6] (setting [8]); 98.7% (active) in assay [6] (at 50.0 µM).
Regarding `O=[N+]([O-])c1ccc(N/N=C/COCCO)c([N+](=O)[O-])c1`, the growth inhibition in assay [1] (setting [7]) was 2%; in assay [1] (setting [8]), 20%; in assay [1] (at 50.0 µM) it was 37.4%; in assay [2] (setting [7]), 9%; in assay [2] (setting [8]) it was 11%; in assay [2] (at 50.0 µM), 11.8%. Further, the growth inhibition is 0% in assay [3] (setting [7]); 62% in assay [3] (setting [8]); 23.1% in assay [3] (at 50.0 µM); 4% in assay [4] (setting [7]); 2% in assay [4] (setting [8]); -24.2% in assay [4] (at 50.0 µM). For the same compound, the growth inhibition is -1% in assay [5] (setting [7]); 14% in assay [5] (setting [8]); 73.6% (active) in assay [5] (at 50.0 µM); 1% in assay [6] (setting [7]); 8% in assay [6] (setting [8]); 62% in assay [6] (at 50.0 µM).
Turning to `Cc1ccc2c(c1)[n+]([O-])c(N)c(C#N)[n+]2[O-]`, the growth inhibition in assay [1] (setting [7]) was 0%; in assay [1] (setting [8]), 97% (active); in assay [1] (at 50.0 µM), 68.5%; in assay [2] (setting [7]), -22%; in assay [2] (setting [8]), 98% (active); in assay [2] (at 50.0 µM) it was 25.8%. Moreover, the growth inhibition in assay [3] (setting [7]) is -16%; in assay [3] (setting [8]) it was 97% (active); in assay [3] (at 50.0 µM), 36.3%; in assay [4] (setting [7]) it was -26%; in assay [4] (setting [8]), 98% (active); in assay [4] (at 50.0 µM), 15.8%. For the same compound, the growth inhibition in assay [5] (setting [7]) is -31%; in assay [5] (setting [8]), 97% (active); in assay [5] (at 50.0 µM), 29.4%; in assay [6] (setting [7]), -48%; in assay [6] (setting [8]), 96% (active); in assay [6] (at 50.0 µM), 62.4%.
